# Test results: PubChem BioAssay (Tox21)
# Where “and” joins values, the source holds several entries; their conditions need not be identical. Identical values can stand only once. Records with an inconclusive call do not appear. Entries that show only a call come without a potency. A structure can be active in one record and inactive in another. Calls of active or inactive are those of the source. Calls follow the shape of the dose curve; as a rule, active = well fitted cell-killing curve with a large enough effect in the repeat runs; inconclusive = weak or mixed curves, or effect the other way; inactive = flat fitted curve, though single readings scatter.
# Test: qHTS RealTime-Glo MT Cell Viability Assay in HEK293 cells - 16 hour (AID 1224872); also: nearly all actives have a fitted effect of over 50% in size
# Settings: RealTime-Glo luminescence; series mostly up to 76.8 µM
# Text: National Center for Advancing Translational Sciences [NCATS]
# NIH Chemical Genomics Center [NCGC]
# U.S. Environmental Protection Agency [EPA]
# National Institutes of Environmental Health Sciences [NIEHS]
# National Toxicology Program [NTP]
# U.S. Food and Drug Administration [FDA]
# Measure of cell viability is critical in the cell-base assay. Analysis of cell viability is necessary for the characterization of cell responses to cytotoxic drugs and environmental stress. A RealTime-Glo MT Cell Viability Assay to monitor cell viability in real time of continues cell culture during 40 hours of compound treatment was used to screen Tox21 10K library compounds in Hek293 cells. The RealTime-Glo MT Cell Viability Assay is a nonlytic, homogeneous, bioluminescent method to measure cell viability in real time using a simple, plate-based method. The assay involves adding NanoLuc luciferase and a cell-permeant prosubstrate to cells in culture. Viable cells reduce the proprietary prosubstrate to generate a substrate for NanoLuc luciferase. This substrate diffuses from cells into the surrounding culture medium, where it is rapidly used by the NanoLuc Enzyme to produce a luminescent signal. The signal correlates with the number of viable cells, making the assay well suited for cytotoxicity studies.
# Tox21 Assay Protocol Summary:
# The mixture of Hek293 cell suspension and reagents were dispensed at 600cells/6 ul/well in 1536-well tissue culture treated black solid bottom plates using a Multidrop dispenser. After the assay plates were incubated at a 37 C/5% CO2 incubator for 5 hours, 23 nL of compounds dissolved in DMSO, positive and negative controls was transferred to the assay plate by a pintool work station. The plates were incubated at 37 C for 40 hours. The luminescence intensity were measured at 0h, 8h, 16h, 24h, 32h and 40h time points using ViewLux plate reader during compound treatment.
# Potency is read from the fitted curve at half-maximal effect.
row,Structure (SMILES),Potency
1,COc1ccccc1N,inactive
2,CCCC[N+]1(C)CCCC1,inactive
3,Cc1cc(-c2ccc(N)c(C)c2)ccc1N,inactive
4,O=C(O)C(Cl)Cl,inactive
5,O=[N+]([O-])O,inactive
6,C[C@]12CCC(=O)C=C1CC[C@@H]1[C@@H]2CC[C@]2(C)C(=O)CC[C@@H]12,24.1 µM (active) and inactive
7,O=C(O)C(Cl)(Cl)Cl,inactive
8,CCOP(=S)(OCC)Oc1ccc2c(C)c(Cl)c(=O)oc2c1,14 µM (active) and 43.6 µM (active) and inactive
9,CCCCCCCCCCCCCC[P+](CCCCCC)(CCCCCC)CCCCCC,7.8 µM (active) and 8.78 µM (active)
10,CCCCCC[n+]1ccccc1,inactive
11,CCCCn1cc[n+](C)c1C,inactive
12,C1CCC(NC2CCCCC2)CC1,inactive
13,O=C(O)c1nc(Cl)ccc1Cl,inactive
14,Cc1cc(Cl)ccc1OCC(=O)O,inactive
15,CCC[N+]1(C)CCCCC1,inactive
16,Oc1cccc2cccnc12,inactive
17,O=C(O)CCl,inactive
18,CCCCCCCCCCCCCCCCn1cc[n+](C)c1,inactive and 24.8 µM (active) and 24.6 µM (active)
19,CC[n+]1ccccc1,inactive
20,O=P1(N(CCCl)CCCl)NCCCO1 (stereo not given),inactive

row,Structure (SMILES),Potency
1,CC[N+](CC)(CC)CC,inactive
2,Nc1ccc(-c2ccc(N)cc2)cc1,inactive
3,CCCCCCCCCCCCOS(=O)(=O)O,inactive
4,CCNc1nc(Cl)nc(NCC)n1,inactive
5,Nc1ccc(-c2ccc(N)c(Cl)c2)cc1Cl,24.5 µM (active)
6,CC(=O)[O][Hg][c]1ccccc1,344 nM (active) and 1.1 µM (active) and 268 nM (active)
7,O=c1[nH]c(=O)n(Cl)c(=O)n1Cl,inactive
8,C=CCOC(Cn1ccnc1)c1ccc(Cl)cc1Cl (stereo not given),43.8 µM (active)
9,CC(=O)O,inactive
10,CC(Cl)(Cl)C(=O)O,inactive
11,COc1ccc(N)cc1,inactive
12,CCCCn1cc[n+](C)c1,inactive
13,CCC(=O)C(CC(C)N(C)C)(c1ccccc1)c1ccccc1 (stereo not given),inactive
14,CNC,inactive
15,Nc1ccc(Cl)cc1,inactive
16,COP(=O)(OC)C(O)C(Cl)(Cl)Cl (stereo not given),inactive
17,O=C(O)CC(O)(CC(=O)O)C(=O)O,inactive
18,O=S(=O)(O)O,inactive
19,OCCOc1ccccc1,inactive
20,CCC[N+]1(C)CCCC1,inactive
